Entries with a potency or affinity are not part of this list. Calls of active or inactive are those of the source. The rule behind the calls is not given here.
What follows are compounds tested against KSHV LANA C-terminal domain (residues 932-1162) binding to LBS DNA (UniProt O40947) (assay: KSHV LANA DNA-binding disruption – biochemical, fluorescence polarization, cherry-picked samples, dose response (AID 504725)). Conditions: MBP-C-LANA / FAM-LBS DNA fluorescence polarization, percent change from plate compound-well median; series mostly up to 35 µM.

Row | SMILES | outcome
1 | O=C(O)CN1C(=O)/C(=C\c2cc(Br)ccc2OCc2ccc([N+](=O)[O-])cc2)SC1=S | inactive
2 | CCOCCCn1c(SCC(=O)NC(C)(C)C)nc2ccccc2c1=O | inactive
3 | O=C1CN=C(Nc2ccccc2Cl)N1Cc1ccc2c(c1)OCO2 | inactive
4 | CC(=O)Nc1ccc(S(=O)(=O)Nc2ccccc2N2CCOCC2)cc1 | inactive
5 | Cc1nnc(NC(=O)CN2C(=O)NC3(CCCC3)C2=O)s1 | inactive
6 | CCCc1cc(C(=O)Nc2ccc(C(=O)c3ccc(C)cc3)cc2)n(C)n1 | inactive
7 | COc1ccc(N(CC(=O)NCc2ccc3c(c2)OCO3)C(=O)c2csnn2)cc1 | inactive
8 | O=C(Cn1ncc(N2CCCC2)c(Cl)c1=O)c1ccc(Cl)cc1 | inactive
9 | CNC(=S)Nc1cccc(C(=O)OC)c1 | inactive
10 | N=C1/C(=C\c2ccc(Br)o2)C(=O)N=C2SC(CC(=O)N3CCOCC3)=NN12 | inactive
11 | S=c1c2c(nc3nc[nH]n13)CCC2 | inactive
12 | COc1ccc(CCNC(=O)CCCNC(=O)Cn2cnc3sc(C)c(C)c3c2=O)cc1OC | inactive
13 | Cc1cc(C)n(CCC(=O)N/N=C/c2ccc(O)cc2O)n1 | inactive
14 | CCN(C(=O)COC(=O)CNS(=O)(=O)c1ccc(SC)c([N+](=O)[O-])c1)C1CCCCC1 | inactive
15 | O=C(Nc1ccc2c(c1)OCO2)N1CCCc2ccccc21 | inactive
16 | NC(=O)c1ccc(NC(=O)C2COc3ccccc3O2)cc1 (centres undefined) | inactive
17 | COc1[nH]c(/N=C/c2ccccc2)c(C#N)c1C#N | inactive
18 | N=c1ccn(Cc2ccc(Cl)cc2)cc1 | inactive
19 | CCOC(=O)c1ccccc1Nc1cc(C)nc2nc(C)nn12 | inactive

Reference: PubChem BioAssay AID504725 (Broad Institute, 2011)
